Common to all, as to type: functional
For assay [1], the system named is Plasmodium falciparum. The assay is described as follows: GSK_TCMDC: Inhibition of Plasmodium falciparum 3D7 in whole red blood cells, using parasite LDH activity as an index of growth. Test compounds present at 2uM.
Assay [2] concerns Plasmodium falciparum. Briefly: GSK_TCMDC: Inhibition of Plasmodium falciparum Dd2 in whole red blood cells, using parasite LDH activity as an index of growth. Test compounds present at 2uM.
The test system of another assay is HepG2. Briefly: GSK_TCMDC: Percent inhibition of human HepG2 cell line. Test compounds present at 10uM.

`CC(=O)Nc1cccc(CNCc2ccc(-c3cnc(N4CCCC(C)(C)C4)nc3)cc2)c1.O=CO`: the Inhibition was found to be 93% in the assay on Plasmodium falciparum [1], 75% in the assay on Plasmodium falciparum [2] and 10% in the assay on HepG2.
As for `CCN(CC(C)O)C(=O)c1ccc(-c2ccc(-c3nc4cccc(C)c4[nH]3)cc2)cc1` (stereo unspecified), the Inhibition in the assay on Plasmodium falciparum [1] is 94%; in the assay on Plasmodium falciparum [2] it was 13%; in the assay with HepG2, 18%.
Consider `CN(C)c1nc2cc(-n3cnc4cc(-c5ccc(Cl)cc5)sc4c3=O)ccc2n1CCCN1CCCC1.O=C(O)C(F)(F)F`, for which the Inhibition with Plasmodium falciparum [1] was 97%; in the assay on Plasmodium falciparum [2], 73%; in the assay on HepG2 it was 99%.
Consider `CC(C)c1ccc(-c2noc(SCC(=O)N3CCCCC3C)n2)cc1` (stereo unspecified), for which the Inhibition is recorded as 92% in the assay on Plasmodium falciparum [1], 92% in the assay on Plasmodium falciparum [2] and 21% in the assay with HepG2.
In the case of `COc1cc2nc(NCCc3ccccc3)nc(NCc3ccc(C#N)cc3)c2cc1OC`, the results for the Inhibition in the assay with Plasmodium falciparum [1], with Plasmodium falciparum [2] and in the assay on HepG2 were 100%, 100% and 52%, respectively.
In the case of `CCN(CCCN1CCCCC1)c1cc(C)nc(Nc2cccc3c2CCCC3)n1.O=C(O)C(F)(F)F`, the Inhibition worked out at 92% with Plasmodium falciparum [1], 46% in the assay on Plasmodium falciparum [2] and 60% in the assay with HepG2.
`COc1cc2c(c(Cl)c1OC)CCN(Cc1ccccc1)CC2c1ccc(NC(=O)C(F)(F)F)cc1` (stereo unspecified): the Inhibition in the assay with Plasmodium falciparum [1] came to 85%; with Plasmodium falciparum [2] it was 79%; in the assay with HepG2, 0%.
For `Cc1cccc2nc(-c3cccc(-c4cccc(NC(=O)c5cnccc5C(F)(F)F)c4)c3)[nH]c12` the same measures were 98%, 47% and 7%.
For `OC(CNCc1ccccc1Oc1ccccc1)c1cccc(C(F)(F)F)c1` (stereo unspecified) the same measures were 100%, 98% and 0%.
For `COc1cccc(C(=O)NCCc2cccc(Cl)c2)c1OCc1ccccc1` the same measures were 85%, 0% and 0%.
Take `O=C(Cn1cc(C=C2SC(=NC3CCCC3)N(C3CCCC3)C2=O)c2ccccc21)N1CCCC1`: the values for the Inhibition in the assay with Plasmodium falciparum [1], in the assay on Plasmodium falciparum [2] and with HepG2 were 100%, 100% and 5%, respectively.
Regarding `CC(c1cccc(Nc2nccc(-c3c(-c4cccc(NC(=O)c5c(F)cccc5F)c4)nn4ncccc34)n2)c1)S(C)(=O)=O` (stereo unspecified), the Inhibition in the assay on Plasmodium falciparum [1] amounted to 98%; in the assay on Plasmodium falciparum [2], 98%; in the assay with HepG2, 79%.
For `Cl.c1cc(-c2cc3ccc(C4=NCCN4)cc3[nH]2)ccc1C1=NCCN1`, the results for the Inhibition in the assay on Plasmodium falciparum [1], with Plasmodium falciparum [2] and in the assay on HepG2 were 97%, 99% and 15%, respectively.
The like results for `COc1cccc(-c2cccc(-c3ccc(NC(=O)c4ccc([N+](=O)[O-])o4)cc3)n2)c1` were, in that order, 97%, 94% and 98%.
In the case of `Cc1cc(NC2CCN(CC3CCCCC3)CC2)nc(Nc2ccccc2Cl)n1`, the Inhibition in the assay with Plasmodium falciparum [1] was 100%; in the assay on Plasmodium falciparum [2], 31%; in the assay with HepG2, 28%.
As for `COCCCNC(=N)c1ccc(NC(=O)c2ccc(C(=O)Nc3ccc(C(=N)NCCCOC)cc3)cc2)cc1.Cl`, the Inhibition in the assay with Plasmodium falciparum [1] worked out at 100%; with Plasmodium falciparum [2], 99%; in the assay on HepG2 it was 33%.
Take `CN1CCN(CC(=O)Nc2cccc(-c3ccc(-c4nc5cc(F)ccc5[nH]4)cc3)c2)CC1`: the Inhibition amounted to 100% with Plasmodium falciparum [1], 98% in the assay with Plasmodium falciparum [2] and 20% in the assay with HepG2.
`O=C(Nc1ccc(OC2CCN(Cc3ccsc3)CC2)c(Cl)c1)c1ccco1.O=C(O)C(F)(F)F`: the Inhibition in the assay with Plasmodium falciparum [1] was determined as 87%; in the assay with Plasmodium falciparum [2] it was 85%; in the assay with HepG2 it was 7%.
The like results for `COc1ccc(NC(=O)c2c(NC(=O)c3cccs3)sc3c2CCCC3)cc1` were, in that order, 97%, 4% and 4%.
The like results for `CCCN(CCCCNC(=O)c1ccc(-c2cccnc2)cc1)C1CCc2c(O)cccc2C1.Cl` (stereo unspecified) were, in that order, 87%, 16% and 0%.
The like results for `COc1cccc(NC(=O)NCCNc2ccnc(Nc3ccc(F)cc3)n2)c1` were, in that order, 94%, 1% and 18%.
For `CN(C)c1ccc(OCCCCCCOc2ccccc2)cc1.Cl`, the Inhibition stood at 85% in the assay on Plasmodium falciparum [1], 68% in the assay on Plasmodium falciparum [2] and 0% in the assay on HepG2.
For `O=C(Nc1ccc(Cn2ncc(N3CCNCC3)c(Cl)c2=O)cc1)Nc1ccc(-c2ccccc2)cc1.O=C(O)C(F)(F)F` the same measures were 98%, 33% and 29%.
On to `C[C@@H]([C@@H](CCCCc1ccccc1)C(=O)N[C@H](C(=O)Nc1cccnc1)C(C)(C)C)N(O)C=O`, for which the Inhibition with Plasmodium falciparum [1] turned out to be 98%; in the assay on Plasmodium falciparum [2] it was 98%; with HepG2 it was 0%.
For `O=C(Nc1ccc(C(=O)N(Cc2ccc3c(c2)OCO3)C2CCCC2)cc1)c1cccs1`, the Inhibition in the assay on Plasmodium falciparum [1] was 97%; with Plasmodium falciparum [2], 95%; in the assay on HepG2 it was 14%.
The like results for `Nc1nccc2ccc(-c3ccc(Oc4ccccc4)cc3)cc12.O=C(O)C(F)(F)F` were, in that order, 98%, 80% and 36%.
The like results for `Cc1cnc(C(=O)Nc2ccc(-c3cccc(-c4nc5ccccc5[nH]4)c3)cc2)cn1` were, in that order, 93%, 8% and 77%.
For `O=C(Nc1ccc(S(=O)(=O)N2CCOCC2)cc1)c1cc(-c2cc(Cl)ccc2O)n[nH]1` the same measures were 96%, 59% and 40%.
Regarding `COc1ccc2ncc(Cl)c([C@H](O)CN3CCC(NCc4cc5c(cn4)OCCO5)CC3)c2c1.Cl`, the Inhibition in the assay with Plasmodium falciparum [1] was found to be 100%; in the assay with Plasmodium falciparum [2], 100%; in the assay with HepG2, 10%.
`CN(C)c1ccc(CN2CCC(NC(=O)c3ccc(-c4ccc(N(C)C)cc4)s3)CC2)cc1.O=C(O)C(F)(F)F`: the Inhibition turned out to be 93% in the assay with Plasmodium falciparum [1], 21% in the assay on Plasmodium falciparum [2] and 24% in the assay with HepG2.
For `O=C(C=Cc1ccc(Cl)c(Cl)c1)NCCCCCN1CCC(c2n[nH]c3ccccc23)CC1` the same measures were 99%, 29% and 32%.
On to `CCc1ccc(C2CCN(CCCCNC(=O)c3ccc(-c4ccc(Cl)cc4)cc3)CC2)c(O)c1`, for which the Inhibition in the assay on Plasmodium falciparum [1] is given as 100%; in the assay with Plasmodium falciparum [2] it was 99%; in the assay with HepG2 it was 48%.
Take `CCCCc1ccc(Cc2cnc3nc(N)nc(N)c3c2C)cc1`: the Inhibition was found to be 96% in the assay with Plasmodium falciparum [1], 5% in the assay with Plasmodium falciparum [2] and 64% with HepG2.
`Cc1ccc(CNC(=O)[C@H](CCCN)Nc2cc(C)nc(Nc3ccccc3)n2)cc1.O=C(O)C(F)(F)F`: the Inhibition in the assay with Plasmodium falciparum [1] turned out to be 90%; in the assay with Plasmodium falciparum [2], 0%; in the assay with HepG2, 0%.
On to `Cc1nc(C)c(-c2ccc(Br)cc2)c(O)c1Br`, for which the Inhibition in the assay on Plasmodium falciparum [1] is recorded as 98%; in the assay on Plasmodium falciparum [2], 95%; in the assay on HepG2, 9%.
Consider `CC1(C)N=C(N)N=C(N)N1c1ccc(Br)cc1.Cl`, for which the figures for the Inhibition with Plasmodium falciparum [1], in the assay on Plasmodium falciparum [2] and with HepG2 were 94%, 4% and 52%, respectively.
The like results for `CCOC(=O)CN1Cc2cc(NCc3ccc4ccc5nc(C)[nH]c(=O)c5c4c3)ccc2C1=O` were, in that order, 84%, 91% and 40%.
In the case of `COc1ccc(Nc2nccc(NCCNC(=O)Nc3cc(C)ccc3C)n2)cc1`, the Inhibition in the assay on Plasmodium falciparum [1] is 85%; with Plasmodium falciparum [2], 0%; with HepG2, 10%.
For `O=C(/C=C/c1ccc(Cl)c(Cl)c1)NCCCCCN1CCCN(C(=S)Nc2cccc(Cl)c2)CC1` the same measures were 93%, 7% and 19%.
The like results for `O=C(CSc1nn(-c2ccccc2)c(=S)s1)c1c[nH]c2ccccc12` were, in that order, 93%, 68% and 0%.
`CC(=O)Nc1ccc(C(=O)Nc2cccc(-c3ccc(-c4nc5cc(F)ccc5[nH]4)s3)c2)cn1`: the Inhibition stood at 100% in the assay with Plasmodium falciparum [1], 97% in the assay with Plasmodium falciparum [2] and 33% in the assay on HepG2.
`Cc1cc(=O)c(-c2ccc(Oc3ccc(Cl)cc3Cl)cc2)c(C)[nH]1`: the Inhibition is 93% with Plasmodium falciparum [1], 73% in the assay with Plasmodium falciparum [2] and 0% in the assay on HepG2.
The like results for `O=C(Nc1ccc(-c2ccc(-c3nc4cc(C(F)(F)F)ccc4[nH]3)cc2)cc1)Nc1ccc(F)c(F)c1F` were, in that order, 99%, 100% and 39%.
The like results for `Cc1nc(-c2nc(NCCc3c(C)noc3C)ncc2-c2ccsc2)sc1C` were, in that order, 87%, 85% and 12%.
As to `N#Cc1ccc(S(=O)(=O)N2C(c3cccc([N+](=O)[O-])c3)C(C(=O)c3ccccc3)N(C3CCCCC3)C2c2cccc([N+](=O)[O-])c2)cc1` (stereo unspecified), the Inhibition in the assay with Plasmodium falciparum [1] was determined as 83%; in the assay on Plasmodium falciparum [2], 79%; in the assay on HepG2 it was 16%.
For `CCNc1cc(C(=O)N[C@@H](Cc2ccc(Cl)cc2)[C@H](O)CNC2CCCCC2)cc(N2CCCCS2(=O)=O)c1.Cl` the same measures were 98%, 99% and 6%.
The like results for `CCCN(CC1CC1)c1ncc(-c2ccccc2CNCc2ccccc2O)cn1` were, in that order, 100%, 98% and 4%.
For the molecule `COc1cc2c(cc1COc1ccccc1)CCN1Cc3cc(OC)c(OC)cc3CC21` (stereo unspecified), the Inhibition in the assay on Plasmodium falciparum [1] was 99%; in the assay with Plasmodium falciparum [2] it was 84%; in the assay on HepG2 it was 0%.
For `Br.COc1ccccc1CCCON1C(=N)N=C(N)NC1(C)C` the same measures were 95%, 92% and 68%.
For `CC(C)c1ccc(N2CCN(CCCCNC(=O)c3ccc(NC(=O)c4cc(Cl)cc(Cl)c4)cc3)CC2)cc1` the same measures were 100%, 86% and 12%.
The like results for `O=C(N[C@@H](Cc1ccccc1)C(=O)NC1CCCCCC1)c1ccc(O)c(-c2cccc(C(F)(F)F)c2)c1` were, in that order, 98%, 70% and 0%.
`Cc1cccc2nc(-c3cccc(-c4cccc(CNCCNC(=O)c5ccnn5C)c4)c3)[nH]c12.O=C(O)C(F)(F)F`: the results for the Inhibition in the assay with Plasmodium falciparum [1], in the assay with Plasmodium falciparum [2] and in the assay with HepG2 were 100%, 71% and 26%, respectively.
For the molecule `COc1ccc(Nc2ncc3c(-c4cccc(NC(=O)Cc5cccc(O)c5)c4)c[nH]c3n2)cc1OC`, the Inhibition was 100% with Plasmodium falciparum [1], 96% with Plasmodium falciparum [2] and 44% with HepG2.
For `Br.CC1(C)N=C(N)N=C(N)N1OCc1cccc(C#N)c1` the same measures were 94%, 2% and 57%.
With `Cl.O=C(Nc1ccc(C(=O)OCC2CCCN3CCCCC23)cc1)c1ccc([N+](=O)[O-])cc1` (stereo unspecified), the Inhibition with Plasmodium falciparum [1] is 95%; in the assay on Plasmodium falciparum [2] it was 25%; in the assay on HepG2, 5%.
For `CC1CCCN(Cc2c(O)ccc3c(O)c(-c4nc5ccccc5s4)c(=N)oc23)C1` (stereo unspecified) the same measures were 100%, 99% and 20%.
For `Cc1nnsc1C(=O)Nc1cccc(-c2ccc(-c3nc4cccc(C)c4[nH]3)s2)c1` the same measures were 100%, 44% and 46%.
Consider `COc1cccc(C(=O)C2CC2CN(C)CCC(O)c2ccc(Cl)c(Cl)c2)c1` (stereo unspecified), for which the Inhibition in the assay on Plasmodium falciparum [1] is recorded as 99%; in the assay with Plasmodium falciparum [2], 95%; with HepG2 it was 17%.
For `FC(F)(F)c1ccc(CSc2ccc3nnc(-c4ccccn4)n3n2)cc1` the same measures were 95%, 54% and 0%.
As for `Nc1nc(N)c2c(Cc3ccccc3)cccc2n1`, the Inhibition is 94% in the assay with Plasmodium falciparum [1], 3% in the assay on Plasmodium falciparum [2] and 68% in the assay with HepG2.
With `CC(C)(C)OC(=O)NCc1ccc(Nc2nnc(-c3ccc(OCC(=O)NCc4cc(C(F)(F)F)cc(C(F)(F)F)c4)c([N+](=O)[O-])c3)o2)cc1`, the Inhibition with Plasmodium falciparum [1] is given as 97%; in the assay with Plasmodium falciparum [2], 92%; in the assay with HepG2, 24%.
The like results for `CCOc1cc(C)ccc1N(C1CCN(CCCCNC(=O)c2ccc(-c3ccc(C(F)(F)F)cc3)cc2)CC1)S(=O)(=O)c1ccccc1` were, in that order, 88%, 85% and 14%.

(Values after ChEMBL document CHEMBL1157539, “Thousands of chemical starting points for antimalarial lead identification” (Nature, 2010).)
